GRK2 aptamer HTS: inhibitors of human GRK2 displacing RNA aptamer; hit rate 0.59% among 330,000; inhibition of aptamer binding, % at 10 µM; P25098; bead flow cytometry, FAM-aptamer displacement from GRK2; AID 488847;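 active means inhibition of aptamer binding above 40%, roughly 3 SD of noise, on plates passing a quality check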;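 further: median bead fluorescence of bound FAM aptamer so fluorescent compounds give negative values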
Exocytosis inh: blocks lytic granule exocytosis | TALL-104 LAMP-1 surface exposure, flow cytometry; cells stimulated with thapsigargin and PMA | inhibition, % at 10 µM | hit rate 0.66% among 360,000 | AID 651702;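 active means inhibition above about 55%, limit read from the data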
Beta2AR agonist: activates human beta-2 adrenergic receptor causing internalization; P07550; Am2.2-beta2AR cells, FAP receptor internalization, flow cytometry; response, % (test concentration not listed); hit rate 0.43% among 340,000; AID 504454;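 active means response above a set limit, near 3 SD of response in nonfluorescent compounds, cut at about 42% in these data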
Target sequence (P07550 whole entry, looked up): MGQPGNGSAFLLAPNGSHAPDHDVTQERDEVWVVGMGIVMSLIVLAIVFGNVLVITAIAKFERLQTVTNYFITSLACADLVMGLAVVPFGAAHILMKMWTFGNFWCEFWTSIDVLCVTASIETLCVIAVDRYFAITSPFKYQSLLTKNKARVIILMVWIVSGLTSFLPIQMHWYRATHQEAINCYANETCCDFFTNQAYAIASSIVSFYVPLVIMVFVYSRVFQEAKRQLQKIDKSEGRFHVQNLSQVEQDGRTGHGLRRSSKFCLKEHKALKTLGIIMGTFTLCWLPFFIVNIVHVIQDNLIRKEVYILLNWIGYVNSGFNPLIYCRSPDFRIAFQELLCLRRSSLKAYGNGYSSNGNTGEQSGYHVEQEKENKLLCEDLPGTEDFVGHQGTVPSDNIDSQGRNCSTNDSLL
NadD block: blocks S. aureus nicotinate mononucleotide adenylyltransferase; purified NadD enzyme, colorimetric absorbance read-out; inhibition, % at 20 µM; hit rate 0.78% among 360,000; AID 602399; in the data active means inhibition above about 26%
PP1 inh: counter-screen for PP5 inhibitors: inhibitors of human PP1-alpha; purified PP1alpha, OMFP fluorescence; inhibition, % at 6.7 µM; hit rate 0.9% among 320,000;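 active means inhibition above the mean inhibition of all tested compounds plus 3 SD, computed separately for each screening campaign, cut at about 15% in these data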
NadD inh conf: confirmation of Staphylococcus aureus NadD inhibitors | shares compounds with NadD block | AID 624309 | hit rate 13% among 2,000 | purified S. aureus NadD, colorimetric enzyme assay | inhibition, % at 20 µM; in the data active means inhibition mostly above about 42%, no sharp cut-off; inactive means mostly below about 42%
Starred values were filed as active, the others as inactive. Hits are enriched below; roughly 2.9% of the tested compounds scored in any of these assays.

For O=C(O)C1CC=CCC1C(=O)N1CCN(c2nc(-c3ccccc3Cl)c3cc(Br)ccc3n2)CC1 (centres undefined) the results were GRK2 aptamer HTS 0.0, Exocytosis inh 7.2, Beta2AR agonist 4.9, NadD block 35.8*, PP1 inh 17.4* and NadD inh conf 27.7.
Screening O=C(NNC(=O)c1cc(-c2ccc(Br)cc2)nc2ccccc12)c1csc(N2CCOCC2)n1 returned Exocytosis inh 0.1, Beta2AR agonist 7.1, NadD block 31.2* and NadD inh conf 30.4.
O=C(COC(=O)c1ccccc1SCC(=O)N1CCCC1)NCc1ccc(F)cc1 was read as Exocytosis inh -7.2 and NadD block 3.8.
For CC(C)Nc1nc(NCCN2CCCC2)c2sc(-c3ccccc3)cc2n1 the results were Exocytosis inh 1.2, NadD block 34.5* and NadD inh conf -20.8.
`c1ccc2cc(-c3cc4ccccn4c3)ccc2c1` gave GRK2 aptamer HTS 2.0, Exocytosis inh -2.6, Beta2AR agonist 0.7, NadD block 34.9*, PP1 inh 6.8 and NadD inh conf 16.1.
CCC1Oc2ccc(C)cc2N(CC(=O)NCC2CCCO2)C1=O (centres undefined) was read as GRK2 aptamer HTS 1.0, Exocytosis inh 1.5, Beta2AR agonist 3.0, NadD block 3.2 and PP1 inh -3.9.
For CC(=O)c1ccccc1NC(=O)CN1C(=O)CS/C1=C\c1nc(-c2ccc(C)cc2)cs1 the results were GRK2 aptamer HTS 10.0, Exocytosis inh -3.4, Beta2AR agonist -3.2, NadD block 46.1*, PP1 inh -11.4 and NadD inh conf 1.5.
Screening COc1ccc(C(=O)NCc2ccncc2)cc1S(=O)(=O)NCc1ccc(Cl)cc1 returned GRK2 aptamer HTS 0.0, Exocytosis inh 3.4, Beta2AR agonist 1.1, NadD block 1.4 and PP1 inh -1.9.
CC(/C=N/Nc1ncc(C)c(=O)[nH]1)=C\c1ccccc1 was read as GRK2 aptamer HTS 4.0, Exocytosis inh -2.9, Beta2AR agonist 7.0, NadD block 1.5 and PP1 inh -6.2.
`CCC(Sc1nc2ccsc2c(=O)n1Cc1ccc(C(=O)O)cc1)C(=O)Nc1ccc(C)c(Cl)c1` (centres undefined) gave GRK2 aptamer HTS 7.0, Exocytosis inh -6.4, Beta2AR agonist 7.6, NadD block 47.8*, PP1 inh 16.6* and NadD inh conf 47.0*.
`CCCNC(=O)c1ccc2c(c1)nc(C)n2-c1cccc(Cl)c1` gave GRK2 aptamer HTS 27.0, Exocytosis inh 8.4, Beta2AR agonist -11.1, NadD block -2.0 and PP1 inh -0.6.
`CCOC(=O)C1=C(C)N=c2s/c(=C\c3ccc(O)c([N+](=O)[O-])c3)c(=O)n2C1c1ccccc1OC` (centres undefined) gave GRK2 aptamer HTS 2.0, Exocytosis inh 7.1, Beta2AR agonist 6.9, NadD block 37.7*, PP1 inh 9.8 and NadD inh conf 5.4.
Screening O=c1c2sc3nc(N4CCOCC4)c4c(c3c2ncn1C(c1ccccc1)c1ccccc1)CCCC4 returned Exocytosis inh 5.1, Beta2AR agonist 13.6, NadD block 32.2* and NadD inh conf 1.4.
For CCOc1ccc(C2C(C(=O)Nc3ccccc3)=C(C)N=c3s/c(=C/c4cccc(OCC(=O)O)c4)c(=O)n32)cc1 (centres undefined) the results were GRK2 aptamer HTS 3.0, Exocytosis inh -3.8, Beta2AR agonist 0.2, NadD block 33.1*, PP1 inh 7.3 and NadD inh conf 44.1.
Screening O=C(O)COc1ccc(/C=N/NC(=O)c2ccc(-c3csc(Nc4ccc(Cl)cc4)n3)cc2)cc1 returned Exocytosis inh -2.1, Beta2AR agonist 3.5, NadD block 71.4* and NadD inh conf 9.3.
`CNC(C)C(=O)NC(C(=O)N1CCCC1C(=O)NC1CCCc2ccccc21)C(C)C` (centres undefined) gave GRK2 aptamer HTS 2.0, Exocytosis inh -1.5, Beta2AR agonist -2.1, NadD block -0.9 and PP1 inh -2.0.
